Reference: the supplement of paper PMC11006884
About 6,500 targets were measured; listed, in parts, are those with a hit and a random draw of the rest. About 2% of all pairs of compound and target were hits.

These targets were tested with COC(=O)C#Cc1ccccc1 [methyl 3-phenylpropiolate] (assay: log2 ratio of iodoacetamide-alkyne labeling of the cysteine site, DMSO over compound (competition); higher = stronger covalent engagement of the cysteine by the compound, active = 1 or more). Conditions: 500 µM; treatment time 1 h; system: HEK293T cell lysate.
Summary of the method: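 For each cysteine, the log2 competition ratio is mean control-channel reporter intensity over mean compound-channel reporter intensity. HEK293T lysate (2 mg/mL) was exposed to vehicle or electrophile (500 µM, 1 h, ambient temperature), labelled with iodoacetamide alkyne (1 h), clicked to sCIP-TMT reagents, digested overnight with trypsin at 37 °C, streptavidin-enriched and analysed by Orbitrap Eclipse LC-MS/MS with FAIMS and FragPipe. Cysteines quantified in only one of three replicates, each with duplicate channels, were excluded.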

Sequence of UniProt O60832 (O60832 whole entry): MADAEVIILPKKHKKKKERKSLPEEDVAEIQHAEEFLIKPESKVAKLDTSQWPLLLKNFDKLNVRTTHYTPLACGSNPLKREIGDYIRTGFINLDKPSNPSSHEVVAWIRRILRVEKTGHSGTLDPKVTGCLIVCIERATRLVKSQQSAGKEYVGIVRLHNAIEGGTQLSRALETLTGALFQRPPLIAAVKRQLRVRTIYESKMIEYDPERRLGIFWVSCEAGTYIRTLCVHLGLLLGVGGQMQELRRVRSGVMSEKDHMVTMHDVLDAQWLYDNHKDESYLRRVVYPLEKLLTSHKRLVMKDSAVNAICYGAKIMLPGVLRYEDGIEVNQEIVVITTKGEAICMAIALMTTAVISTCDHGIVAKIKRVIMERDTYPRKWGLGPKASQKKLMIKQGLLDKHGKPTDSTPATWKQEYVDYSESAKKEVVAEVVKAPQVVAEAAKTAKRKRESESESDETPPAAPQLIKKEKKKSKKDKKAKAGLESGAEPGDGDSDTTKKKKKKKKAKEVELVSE
Sequence of UniProt O75821 (O75821 whole entry, looked up): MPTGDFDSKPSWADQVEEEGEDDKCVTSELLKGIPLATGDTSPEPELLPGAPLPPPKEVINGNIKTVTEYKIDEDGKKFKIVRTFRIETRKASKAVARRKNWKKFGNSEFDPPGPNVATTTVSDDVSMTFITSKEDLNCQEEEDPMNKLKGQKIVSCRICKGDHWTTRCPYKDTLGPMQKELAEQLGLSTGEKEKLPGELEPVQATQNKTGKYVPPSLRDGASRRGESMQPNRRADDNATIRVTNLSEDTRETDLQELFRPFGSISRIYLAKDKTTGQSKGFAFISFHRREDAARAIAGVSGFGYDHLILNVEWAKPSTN
Sequence of UniProt O60343 (O60343 whole entry, looked up): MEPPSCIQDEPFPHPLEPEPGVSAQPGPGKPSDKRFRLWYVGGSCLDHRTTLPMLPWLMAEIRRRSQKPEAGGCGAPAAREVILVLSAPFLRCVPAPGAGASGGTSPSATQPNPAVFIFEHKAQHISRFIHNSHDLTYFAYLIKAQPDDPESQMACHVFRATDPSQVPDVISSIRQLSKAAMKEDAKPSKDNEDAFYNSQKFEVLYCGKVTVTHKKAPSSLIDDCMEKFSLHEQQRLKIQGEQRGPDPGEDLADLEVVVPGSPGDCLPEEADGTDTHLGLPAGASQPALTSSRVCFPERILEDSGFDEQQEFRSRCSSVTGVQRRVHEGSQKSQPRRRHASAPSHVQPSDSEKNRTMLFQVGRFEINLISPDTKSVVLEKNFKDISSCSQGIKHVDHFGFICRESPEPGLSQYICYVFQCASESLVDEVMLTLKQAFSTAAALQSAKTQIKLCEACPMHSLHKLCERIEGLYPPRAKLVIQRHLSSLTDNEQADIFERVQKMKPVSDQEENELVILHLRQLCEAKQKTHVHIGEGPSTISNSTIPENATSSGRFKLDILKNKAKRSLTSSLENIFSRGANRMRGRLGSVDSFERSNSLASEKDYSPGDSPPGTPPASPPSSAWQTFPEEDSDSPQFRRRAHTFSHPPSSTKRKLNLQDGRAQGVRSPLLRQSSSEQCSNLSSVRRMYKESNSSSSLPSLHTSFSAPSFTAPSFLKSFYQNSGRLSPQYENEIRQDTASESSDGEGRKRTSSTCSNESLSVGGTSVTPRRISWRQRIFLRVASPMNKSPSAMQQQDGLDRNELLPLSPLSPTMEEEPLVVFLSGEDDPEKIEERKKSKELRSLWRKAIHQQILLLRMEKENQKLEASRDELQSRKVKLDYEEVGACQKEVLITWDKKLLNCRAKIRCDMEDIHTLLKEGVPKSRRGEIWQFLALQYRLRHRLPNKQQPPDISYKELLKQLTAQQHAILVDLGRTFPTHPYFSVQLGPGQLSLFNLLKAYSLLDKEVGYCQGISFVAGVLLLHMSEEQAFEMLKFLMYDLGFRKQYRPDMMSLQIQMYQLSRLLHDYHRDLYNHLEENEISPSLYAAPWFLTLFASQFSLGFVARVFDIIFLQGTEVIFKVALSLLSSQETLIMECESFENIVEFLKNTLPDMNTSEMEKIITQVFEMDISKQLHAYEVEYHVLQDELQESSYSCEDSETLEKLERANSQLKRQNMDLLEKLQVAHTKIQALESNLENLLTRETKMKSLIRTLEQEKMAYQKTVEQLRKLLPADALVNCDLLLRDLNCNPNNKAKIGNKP
Sequence of UniProt O60841 (O60841 whole entry, looked up): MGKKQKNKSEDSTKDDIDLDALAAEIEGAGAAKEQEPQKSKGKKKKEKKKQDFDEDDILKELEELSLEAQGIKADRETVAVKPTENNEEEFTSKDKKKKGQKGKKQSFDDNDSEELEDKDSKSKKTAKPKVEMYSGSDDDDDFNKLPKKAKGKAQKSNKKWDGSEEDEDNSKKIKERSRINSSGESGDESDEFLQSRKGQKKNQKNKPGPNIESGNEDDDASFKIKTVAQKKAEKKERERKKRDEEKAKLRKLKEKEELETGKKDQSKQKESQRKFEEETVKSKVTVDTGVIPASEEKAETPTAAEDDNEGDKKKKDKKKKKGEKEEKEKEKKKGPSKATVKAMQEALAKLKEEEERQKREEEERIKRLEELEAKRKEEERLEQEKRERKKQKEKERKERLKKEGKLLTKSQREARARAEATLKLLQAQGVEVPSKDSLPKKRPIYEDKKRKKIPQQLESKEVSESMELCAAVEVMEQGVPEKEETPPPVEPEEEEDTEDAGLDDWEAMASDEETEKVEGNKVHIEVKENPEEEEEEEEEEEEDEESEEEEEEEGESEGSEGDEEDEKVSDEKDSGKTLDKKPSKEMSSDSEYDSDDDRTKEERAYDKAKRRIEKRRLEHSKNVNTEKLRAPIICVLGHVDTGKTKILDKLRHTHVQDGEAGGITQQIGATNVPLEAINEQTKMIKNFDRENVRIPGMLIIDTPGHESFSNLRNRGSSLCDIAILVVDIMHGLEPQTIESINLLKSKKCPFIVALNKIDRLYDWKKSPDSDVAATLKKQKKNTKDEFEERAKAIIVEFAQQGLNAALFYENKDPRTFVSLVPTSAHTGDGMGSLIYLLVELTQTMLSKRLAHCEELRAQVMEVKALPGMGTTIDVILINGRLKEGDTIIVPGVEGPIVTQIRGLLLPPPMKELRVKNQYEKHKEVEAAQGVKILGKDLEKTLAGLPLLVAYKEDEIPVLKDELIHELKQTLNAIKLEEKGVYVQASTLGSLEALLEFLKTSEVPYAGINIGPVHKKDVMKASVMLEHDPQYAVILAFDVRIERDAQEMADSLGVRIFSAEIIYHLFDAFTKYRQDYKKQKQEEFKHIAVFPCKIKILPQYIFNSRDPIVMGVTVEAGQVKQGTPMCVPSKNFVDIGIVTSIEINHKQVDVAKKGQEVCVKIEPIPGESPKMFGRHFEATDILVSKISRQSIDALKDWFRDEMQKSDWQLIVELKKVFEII
Sequence of UniProt O94762 (O94762 whole entry, looked up): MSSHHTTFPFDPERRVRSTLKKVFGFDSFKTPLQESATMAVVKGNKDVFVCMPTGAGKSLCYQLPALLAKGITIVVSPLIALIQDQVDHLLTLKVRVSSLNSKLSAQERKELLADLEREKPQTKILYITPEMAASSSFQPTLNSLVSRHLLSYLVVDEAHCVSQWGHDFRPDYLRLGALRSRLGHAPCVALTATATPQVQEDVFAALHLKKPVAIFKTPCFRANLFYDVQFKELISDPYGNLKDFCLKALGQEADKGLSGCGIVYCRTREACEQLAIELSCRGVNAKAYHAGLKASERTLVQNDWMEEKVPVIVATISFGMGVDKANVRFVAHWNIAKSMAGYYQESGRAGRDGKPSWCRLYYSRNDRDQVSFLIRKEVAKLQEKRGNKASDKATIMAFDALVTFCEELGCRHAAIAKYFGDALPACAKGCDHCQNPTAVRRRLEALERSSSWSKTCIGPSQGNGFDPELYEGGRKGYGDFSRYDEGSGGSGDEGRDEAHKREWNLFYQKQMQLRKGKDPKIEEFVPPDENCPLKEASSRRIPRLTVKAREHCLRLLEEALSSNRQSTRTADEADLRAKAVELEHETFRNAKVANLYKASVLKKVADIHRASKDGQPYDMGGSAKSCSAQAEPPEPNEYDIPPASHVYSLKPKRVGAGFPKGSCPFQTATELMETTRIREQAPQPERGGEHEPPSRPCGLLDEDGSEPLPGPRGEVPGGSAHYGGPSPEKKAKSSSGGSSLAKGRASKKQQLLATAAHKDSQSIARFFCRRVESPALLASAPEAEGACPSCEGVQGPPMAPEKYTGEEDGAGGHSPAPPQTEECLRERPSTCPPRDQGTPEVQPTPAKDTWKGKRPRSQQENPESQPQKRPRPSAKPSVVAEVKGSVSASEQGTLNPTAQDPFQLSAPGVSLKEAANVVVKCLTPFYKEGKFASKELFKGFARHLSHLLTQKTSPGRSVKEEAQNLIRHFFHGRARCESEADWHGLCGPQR
Sequence of UniProt O15226 (O15226 whole entry, looked up): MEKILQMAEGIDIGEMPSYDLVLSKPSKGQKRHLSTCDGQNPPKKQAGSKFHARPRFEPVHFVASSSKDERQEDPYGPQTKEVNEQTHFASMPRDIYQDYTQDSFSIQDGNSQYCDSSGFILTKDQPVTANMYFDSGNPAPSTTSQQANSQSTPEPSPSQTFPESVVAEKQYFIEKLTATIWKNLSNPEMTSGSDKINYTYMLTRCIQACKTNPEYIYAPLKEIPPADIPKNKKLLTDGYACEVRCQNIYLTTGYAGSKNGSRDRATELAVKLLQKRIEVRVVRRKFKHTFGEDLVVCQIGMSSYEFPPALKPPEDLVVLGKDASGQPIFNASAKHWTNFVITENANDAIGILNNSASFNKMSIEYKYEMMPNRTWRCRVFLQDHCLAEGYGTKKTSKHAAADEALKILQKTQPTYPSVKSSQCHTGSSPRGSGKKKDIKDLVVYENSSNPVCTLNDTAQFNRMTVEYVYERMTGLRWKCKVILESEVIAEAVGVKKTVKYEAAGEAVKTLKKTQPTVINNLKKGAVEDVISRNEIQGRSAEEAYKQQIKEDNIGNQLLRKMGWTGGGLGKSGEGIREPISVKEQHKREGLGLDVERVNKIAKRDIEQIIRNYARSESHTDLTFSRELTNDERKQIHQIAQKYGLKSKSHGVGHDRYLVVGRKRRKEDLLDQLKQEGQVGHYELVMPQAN

Row | Target | log2 ratio of iodoacetamide-alkyne labeling
1 | EIF5B C853 (UniProt O60841) | 1 (active)
2 | PGRMC2 C159 (UniProt O15173) | 0.159 (inactive)
3 | TRAFD1 C482 (UniProt O14545) | 1.55 (active)
4 | IPO5 C750 (UniProt O00410) | 0.168 (inactive)
5 | SART1 C645 (UniProt O43290) | 0.0232 (inactive)
6 | O15320_C147 (UniProt Q96PC5+O15320) | -0.197 (inactive)
7 | APAF1 C115 (UniProt O14727) | 0.288 (inactive)
8 | UniProt O60232_C56 | 0.126 (inactive)
9 | CD3EAP C107 (UniProt O15446) | 0.723 (inactive)
10 | NUP155 C704 (UniProt O75694) | 0.168 (inactive)
11 | PFAS C606 (UniProt O15067) | 1.53 (active)
12 | RNMT C73 (UniProt O43148) | 0.607 (inactive)
13 | VPS4B C240 (UniProt O75351) | 0.188 (inactive)
14 | PSIP1 C204 (UniProt O75475) | 0.31 (inactive)
15 | WDR46 C456 (UniProt O15213) | 0.493 (inactive)
16 | NKRF C37 (UniProt O15226) | 1.02 (active)
17 | DKC1 C74 (UniProt O60832) | 0.427 (inactive)
18 | NPM3 C105 (UniProt O75607) | 0.636 (inactive)
19 | EIF3D C437 (UniProt O15371) | -0.116 (inactive)
20 | UniProt O75528_C7 | 1.05 (active)

Row | Target | log2 ratio of iodoacetamide-alkyne labeling
21 | EIF3G C139 (UniProt O75821) | 0.259 (inactive)
22 | RECQL5 C664 (UniProt O94762) | 1.47 (active)
23 | UniProt O14628_C178 | 1.09 (active)
24 | UniProt O75153_C88 | 0.201 (inactive)
25 | PRKRA C106 (UniProt O75569) | 1.07 (active)
26 | FLNB C660 (UniProt O75369) | 0.476 (inactive)
27 | ATP6V1G1 C104 (UniProt O75348) | 0.03 (inactive)
28 | TBC1D4 C1277 (UniProt O60343) | 0.374 (inactive)
29 | UniProt O00148_C62 | 0.591 (inactive)
30 | SF3B1 C677 (UniProt O75533) | 0.316 (inactive)
31 | HEXIM1 C84 (UniProt O94992) | 1.3 (active)
32 | FLNB C2556 (UniProt O75369) | 0.079 (inactive)
33 | PGP C297 (UniProt A6NDG6) | 1.17 (active)
34 | STX16 C150 (UniProt O14662) | 0.0256 (inactive)
35 | PJA2 C224 (UniProt O43164) | 0.22 (inactive)
36 | SF3B1 C1035 (UniProt O75533) | 0.375 (inactive)
37 | EPB41L2 C424 (UniProt O43491) | 0.17 (inactive)
38 | TMEM189 C22 (UniProt A5PLL7) | 1.52 (active)
39 | UniProt O00567_C52 | 0.482 (inactive)
